{"source": "PubChem BioAssay (Tox21)", "note": "Values joined by “and” are separate entries in the source; they are usually repeats but may differ in a detail not shown here. Identical values can stand only once. Results filed as inconclusive are left out. A call without a number means that no potency is given here. Active and inactive are the calls of the source. Calls come from the whole dose curve; as a rule, active = well fitted cell-killing curve with a large enough effect in the repeat runs; inconclusive = weak or mixed curves, or effect the other way; inactive = no such curve, though single readings can be large or run the other way. Potency is the fitted concentration of half-maximal effect."}
{"assay": "qHTS assay for identifying genotoxic compounds that show differential cytotoxicity against isogenic chicken DT40 cell lines with known DNA damage response pathways - wild type cell line (AID 743012); note: nearly all actives have a fitted effect of over 60% in size", "details": "DT40 wild type chicken cells viability, CellTiter-Glo, 40 h; series mostly up to 68.4 µM", "text": "U.S. Tox21 Program National Center for Advancing Translational Sciences [NCATS] NIH Chemical Genomics Center [NCGC] U.S. Environmental Protection Agency [EPA] National Institutes of Environmental Health Sciences [NIEHS] National Toxicology Program [NTP] U.S. Food and Drug Administration [FDA] Tox21 Assay Overview: DNA repair pathways play a critical role in cellular homeostasis by repairing DNA damage induced by endogenous processes and xenobiotics. Isogenic chicken DT40 cell lines deficient in different DNA repair pathways can be used to identify genotoxic compounds and aid in characterizing the nature of the DNA damage induced. Two DNA repair-deficient cell lines with disrupted genes, Rad54/Ku70 or Rev3, were used to screen the Tox21 10K compound library. Possible genotoxicity was based on the presence of a significant increase in cytotoxicity in one or more of the DNA repair-deficient cell lines compared to that observed in the parental DNA repair-proficient cell line. CellTiter Glo viability assay (Promega, Madison, WI) was used to measure cell viability in these cells after compound treatment. This assay includes the data from the wild type cell line.\nTox21 Assay Protocol Summary: 300 DT40 wild type cells in 5 uL/well were dispensed into white, solid-bottom 1536-well plates using a Multidrop Combi (ThermoFisher Scientific, Waltham, MA) dispenser. After the assay plates were incubated at 37 C/5% CO2 for approximately 0.5 hour, 23 nL of compounds dissolved in DMSO, positive controls or DMSO only was transferred into the assay plate by a pintool work station (Kalypsys, San Diego, CA). The assay plates were incubated at 37 C/5% CO2 for 40 hours. After 5 uL per well of CellTiter-Glo reagent was added into each well of the assay plates, the plates were incubated for 30 min at room temperature and the luminescence intensity of the plates was measured using a ViewLux (PerkinElmer, Shelton, CT) plate reader."}
{"smiles": "c1ccc2ncccc2c1", "Potency": "inactive"}
{"smiles": "CCCCCCCCCCCCO", "Potency": "inactive"}
{"smiles": "CC(C)=CCO", "Potency": "inactive"}
{"smiles": "COC(=O)c1ccc(C)cc1", "Potency": "inactive"}
{"smiles": "CN(C)C", "Potency": "inactive"}
{"smiles": "O=C(CCCN1CCC(O)(c2ccc(Cl)cc2)CC1)c1ccc(F)cc1", "Potency": "5.96 µM (active) and 7.7 µM (active)"}
{"smiles": "ClC/C=C/CCl", "Potency": "inactive"}
{"smiles": "CC1(C)NC(=O)N(c2ccc([N+](=O)[O-])c(C(F)(F)F)c2)C1=O", "Potency": "5.96 µM (active) and 4.86 µM (active)"}
{"smiles": "Cc1ccc(C(C)(C)C)c(O)c1", "Potency": "54.5 µM (active)"}
{"smiles": "C[C@]12CC[C@@H]3c4ccc(O)cc4CC[C@H]3[C@@H]1CC[C@@H]2O", "Potency": "29.8 µM (active) and 61.1 µM (active)"}
{"smiles": "COc1cc([C@H]2Oc3cc([C@H]4Oc5cc(O)cc(O)c5C(=O)[C@@H]4O)ccc3O[C@@H]2CO)ccc1O", "Potency": "inactive"}
{"smiles": "O=C(O)CCCCCCCCCCCC(=O)O", "Potency": "inactive"}
{"smiles": "CCCCCC1C(=O)CCC1CC(=O)OC", "note": "(stereo not given)", "Potency": "inactive"}
{"smiles": "C=CCOC(=O)C(=C)C", "Potency": "inactive"}
{"smiles": "Cc1cccc(Nc2ccccc2C(=O)O)c1C", "Potency": "inactive"}
{"smiles": "Nc1ccc2c(O)cc(S(=O)(=O)O)cc2c1", "Potency": "inactive"}
{"smiles": "C=CC(C)(O)CCC=C(C)C", "note": "(stereo not given)", "Potency": "inactive"}
{"smiles": "CCOC(=O)C(C)Oc1ccc(Oc2cnc3cc(Cl)ccc3n2)cc1", "note": "(stereo not given)", "Potency": "40.5 µM (active)"}
{"smiles": "NC[C@H](O)c1ccc(O)c(O)c1", "Potency": "23.7 µM (active) and 21.7 µM (active)"}
{"smiles": "CC1(C)O[C@@H]2C[C@H]3[C@@H]4C[C@H](F)C5=CC(=O)C=C[C@]5(C)[C@@]4(F)[C@@H](O)C[C@]3(C)[C@]2(C(=O)CO)O1", "Potency": "inactive"}
{"smiles": "COc1ccc(C(=O)c2ccccc2O)c(O)c1", "Potency": "inactive"}
{"smiles": "CC(=O)O[C@]1(C(C)=O)CC[C@H]2[C@@H]3C=C(C)C4=CC(=O)CC[C@]4(C)[C@H]3CC[C@@]21C", "Potency": "11.4 µM (active) and 13.7 µM (active)"}
{"smiles": "C=C1C[C@H]2[C@@H]3C=C(C)C4=CC(=O)CC[C@]4(C)[C@H]3CC[C@]2(C)[C@@]1(OC(C)=O)C(C)=O", "Potency": "7.5 µM (active) and 14 µM (active)"}
{"smiles": "O=[Se](O)O", "Potency": "433 nM (active) and 5.23 µM (active)"}
{"smiles": "CC/C=C\\C/C=C\\C/C=C\\CCCCCCCC(=O)O", "Potency": "inactive"}
{"smiles": "CN(Cc1cnc2nc(N)nc(N)c2n1)c1ccc(C(=O)N[C@@H](CCC(=O)O)C(=O)O)cc1", "Potency": "9.4 nM (active) and 1.7 nM (active)"}
{"smiles": "CCCCCCC(C)O", "note": "(stereo not given)", "Potency": "inactive"}
{"smiles": "CCCCCCOCCOCCO", "Potency": "inactive"}
{"smiles": "CCC(Cc1c(I)cc(I)c(N)c1I)C(=O)O", "note": "(stereo not given)", "Potency": "inactive"}
{"smiles": "CC1(C)C(C=C(Cl)Cl)C1C(=O)OCc1cccc(Oc2ccccc2)c1", "note": "(stereo not given)", "Potency": "inactive"}
{"smiles": "FC(F)(F)C(Cl)Br", "note": "(stereo not given)", "Potency": "inactive"}
{"smiles": "CC(=O)[C@@]1(O)CC[C@H]2[C@@H]3C[C@H](C)C4=CC(=O)C=C[C@]4(C)[C@@]3(F)[C@@H](O)C[C@@]21C", "Potency": "inactive"}
{"smiles": "O=Cc1ccccc1C=O", "Potency": "7.5 µM (active) and 2.73 µM (active)"}
{"smiles": "CC(=O)[C@H]1CC[C@H]2[C@@H]3CC=C4C[C@@H](O)CC[C@]4(C)[C@H]3CC[C@]12C", "Potency": "inactive"}
{"smiles": "Cc1ccc(C(C)(C)C)cc1", "Potency": "inactive"}
{"smiles": "CCc1cccc2c3c([nH]c12)C(CC)(CC(=O)O)OCC3", "note": "(stereo not given)", "Potency": "inactive"}
{"smiles": "NCCS(=O)(=O)O", "Potency": "inactive"}
{"smiles": "[O-]/[N+](=N\\O)c1ccccc1", "Potency": "inactive"}
{"smiles": "Cc1ccc(/C(=C\\CN2CCCC2)c2ccccn2)cc1", "Potency": "26.6 µM (active) and 57.3 µM (active)"}
{"smiles": "O=C(O)c1cc(=O)[nH]c(=O)[nH]1", "Potency": "inactive"}
